This is one part of a sample in which hits are shown more often than they occur.
NOMO-1 viab: STK33 inhibitor candidate reducing NOMO-1 cell viability; NOMO-1 AML viability, CellTiter-Glo luminescence, 72 h; inhibition, % (test concentration not listed); hit rate 7.5% among 37,000; in the data active = inhibition above about 80%; inconclusive = no clear call, values can overlap the other calls
ROS inducer: cancer cell ROS induction | U2OS ROS induction, H2DCF-DA fluorescence | ROS induction (% of piperlongumine), % at 10 µM | hit rate 2% among 46,000; in the data active = ROS induction above about 79%, passing the limit was not always enough; inconclusive = no clear call, values can overlap the other calls
Hits are given with their value; . = inactive; ? = inconclusive; / = no result shown.

SMILES	NOMO-1 viab	ROS inducer
C[C@@H]1CN([C@H](C)CO)C(=O)Cc2cc(NC(=O)Nc3ccccc3)ccc2O[C@H]1CN(C)Cc1ccc(C(F)(F)F)cc1	118	.
C[C@H](CO)N1C[C@H](C)[C@@H](CN(C)Cc2ccc(C(=O)Nc3ccccc3N)cc2)Oc2c(NC(=O)c3ccncc3)cccc2C1=O	.	.
CCOc1ccccc1Oc1c(C)oc2cc(O)ccc2c1=O	/	.
C[C@H]1CN([C@@H](C)CO)C(=O)c2cccc(NC(=O)Nc3ccccc3)c2O[C@@H]1CN(C)Cc1ccc(C(=O)Nc2ccccc2N)cc1	127	144
CCOc1ccccc1CN1CCN(Cc2cc(Br)ccc2O)CC1	.	.
CCCCCC(O)CC(O)CCc1ccc(O)c(OC)c1 (stereo not drawn)	/	.
C[C@H]1CN([C@@H](C)CO)C(=O)Cc2cc(NC(=O)Nc3ccc(C(F)(F)F)cc3)ccc2O[C@@H]1CN(C)C(=O)NC1CCCCC1	.	.
CC(C)c1ccc(C2C(C#N)=C(N)C(C#N)(C#N)C3=CCN(C)CC32)cc1 (stereo not drawn)	105.4	.
C[C@@H]1CN([C@H](C)CO)C(=O)c2cccc(NC(=O)Nc3ccccc3)c2O[C@@H]1CN(C)Cc1ccc(Cl)c(Cl)c1	?	.
CC1=CC(C)C2(COC(=O)NC3CCCCC3)COC3(CCCC3)C1C2C (stereo not drawn)	113	.
O=C(O)CSc1c[nH]c2ccccc12	.	/
C[C@@H]1CN([C@@H](C)CO)C(=O)c2cccc(NC(=O)c3ccncc3)c2O[C@@H]1CN(C)Cc1ccc(Oc2ccccc2)cc1	.	.
C[C@H]1CN([C@@H](C)CO)C(=O)Cc2cc(N(C)C)ccc2O[C@@H]1CN(C)Cc1ccncc1	.	.
COc1ccc(S(=O)(=O)N(C)C[C@@H]2Oc3c(NS(=O)(=O)c4ccc(Cl)cc4)cccc3C(=O)N([C@H](C)CO)C[C@@H]2C)cc1	.	.
O=C(COc1ccc(C(=O)Nc2ccc(Cl)cc2)cc1)Nc1ccccc1C(F)(F)F	.	.
CC(C)OC(=O)CSc1nnc(-c2ccccc2F)n1-c1ccccc1	.	.
CC(C)NC(=O)Nc1cccc2c1O[C@H](CN(C)C(=O)Nc1cccc3ccccc13)[C@H](C)CN([C@@H](C)CO)C2=O	.	.
Cc1ccc([N+](=O)[O-])cc1NC(=O)CN(c1ccc(I)cc1)S(C)(=O)=O	.	.
CN(C)CCCn1cc(C2=C(c3c[nH]c4ccccc34)C(=O)NC2=O)c2ccccc21	?	81.0
COc1ccccc1CCNC(=O)c1cc(-c2ccncc2)nc2c(C)c(Cl)ccc12	.	/
C[C@H](CO)N1C[C@H](C)[C@H](CN(C)Cc2ccc(Cl)c(Cl)c2)Oc2ccc(NC(=O)Nc3cccc4ccccc34)cc2C1=O	.	.
C[C@]12CC[C@@H]3c4ccc(O)cc4CC[C@H]3[C@@H]1CC[C@@H]2O	87.3	.
C[C@H]1CN([C@@H](C)CO)C(=O)c2cccc(NC(=O)Nc3ccccc3)c2O[C@@H]1CN(C)Cc1ccc(Cl)c(Cl)c1	.	89.1
Oc1ccc2ccccc2c1/C=N/N1CCN(Cc2ccccc2)CC1	/	.
COc1ccc(S(=O)(=O)Nc2ccc3c(c2)C(=O)N([C@H](C)CO)C[C@H](C)[C@H](CN(C)Cc2ccc(C(=O)Nc4ccccc4N)cc2)OCCCC[C@@H](C)O3)cc1	125.8	.
SMILES	NOMO-1 viab	ROS inducer
CCOC(=O)c1c(C)n(-c2cccc(C)c2)c2ccc(O)cc12	?	.
N=c1n(CC(=O)c2ccco2)c2ccccc2n1Cc1ccccc1	.	.
N#CCC(=O)Cc1ccccc1[N+](=O)[O-]	.	.
O=C(CSc1nc2ccccc2c(=O)n1CC1CCCO1)Nc1cccc(C(F)(F)F)c1 (stereo not drawn)	/	.
O=C(CN(c1ccc(F)cc1)S(=O)(=O)c1ccc2c(c1)OCCO2)N1CCc2ccccc2C1	.	/
CC(=O)N1N=C(c2ccc(C)cc2)CC1c1cc2cc3c(cc2nc1Cl)OCO3 (stereo not drawn)	/	.
COC(=O)c1cccc(OC(C)C(=O)O)c1 (stereo not drawn)	.	.
C[C@@H]1CN([C@H](C)CO)C(=O)Cc2cc(NC(=O)Cc3ccccc3)ccc2O[C@H]1CN(C)C(=O)Nc1ccc(C(F)(F)F)cc1	.	.
C[C@@H]1CN([C@H](C)CO)C(=O)c2cccc(NC(=O)Nc3ccc(F)cc3)c2O[C@@H]1CN(C)S(=O)(=O)c1cccs1	.	.
C[C@@H]1CN([C@H](C)CO)C(=O)Cc2cc(NC(=O)C3CCCCC3)ccc2O[C@H]1CN(C)Cc1ccc(Oc2ccccc2)cc1	81	.
Cc1cc(N)n(-c2ccccc2C(=O)O)n1	/	.
O=C(Nc1ccccc1)c1cc(S(=O)(=O)Nc2ccccn2)ccc1Br	.	/
C[C@@H]1CN([C@@H](C)CO)C(=O)c2cccc(NS(=O)(=O)c3ccc(Cl)cc3)c2O[C@H]1CN(C)S(=O)(=O)c1cn(C)cn1	.	.
C=C1C(=O)O[C@H]2C1[C@H](OC(=O)/C(C)=C/CO)C/C(C)=C\CC[C@@]1(C)OC21 (stereo partly drawn)	122	.
O=C(CSc1nnc(-c2cnccn2)n1-c1ccccc1)Nc1ccc(Br)cc1	.	.
C[C@@H]1CN([C@H](C)CO)C(=O)c2cccc(NC(=O)Nc3ccccc3)c2O[C@H]1CN(C)C(=O)Nc1cccc2ccccc12	.	.
C=C1C(=O)OC2/C=C(\CO)C(OC(C)=O)C/C=C(/C)CC(OC(=O)/C(C)=C\CO)C12 (stereo not drawn)	121	.
C[C@@H]1CN([C@@H](C)CO)C(=O)c2cc(NC(=O)Nc3ccc(F)cc3)ccc2O[C@H]1CN(C)Cc1ccccc1	.	.
C[C@@H]1CN([C@@H](C)CO)C(=O)c2cccc(NC(=O)c3cnccn3)c2O[C@H]1CN(C)Cc1ccc(Cl)c(Cl)c1	105	87
CC(C)NC(=O)Nc1ccc2c(c1)CC(=O)N([C@H](C)CO)C[C@@H](C)[C@@H](CN(C)CC1CCCCC1)O2	.	.
CCOC(=O)Cn1cc(/C=C2\C(=O)NC(=O)N(c3ccc(F)cc3)C2=O)c2ccccc21	/	.
COc1ccc(CN(C)C[C@@H]2OCCCC[C@@H](C)Oc3ccc(NS(=O)(=O)c4ccccc4)cc3C(=O)N([C@H](C)CO)C[C@@H]2C)cc1	.	.
CCC(Sc1nc2ccccc2s1)C(=O)Nc1ccc(Br)cc1 (stereo not drawn)	.	.
Cc1noc(C)c1S(=O)(=O)Nc1ccc2c(c1)CC(=O)N([C@@H](C)CO)C[C@H](C)[C@@H](CN(C)Cc1ccc(-c3ccccc3)cc1)O2	86	.
C[C@H](CO)N1C[C@H](C)[C@H](CN(C)S(=O)(=O)c2cccs2)Oc2ncc(-c3ccc(F)cc3)cc2C1=O	/	.
COc1cc2c(cc1OC)CN(C(=O)[C@@H]1[C@H]3C(=O)O[C@H](c4ccccc4)[C@H](c4ccccc4)N3[C@H](c3ccc(OCCO)cc3)[C@@]13C(=O)Nc1ccc(C#CCNC(N)=O)cc13)CC2	/	.
CC1(C)CC(=O)C=C(SCC(=O)Nc2cc(C(F)(F)F)cc(C(F)(F)F)c2)S1	103	.
C[C@@H]1CN([C@H](C)CO)C(=O)Cc2cc(N(C)C)ccc2O[C@@H]1CN(C)Cc1ccc(C(=O)Nc2ccccc2N)cc1	139.7	.
C[C@@H]1CN([C@@H](C)CO)C(=O)c2cccc(NC(=O)c3nc4ccccc4s3)c2O[C@H]1CN(C)S(=O)(=O)c1ccc(Cl)cc1	92.9	79.7
O=C1c2ccccc2C2=Nc3ccccc3SC(c3ccc(F)cc3)C12 (stereo not drawn)	/	.

Screening results as filed in PubChem BioAssay.
